Unmarked numbers belong to inactive results. Records with an inconclusive call do not appear. Active and inactive are the calls of the source. Unless noted, the call rests on the fitted dose curve; in most records, active means well fitted curve in the direction sought with a large enough effect in the repeat runs; inconclusive means weak or mixed curves; inactive means no such curve, though single readings can be large; an effect the other way counts as inactive or inconclusive.

Assay [1] deals with Nuclear receptor subfamily 1 group I member 3 (Homo sapiens) (UniProt Q14994). Briefly: qHTS assay to identify small molecule agonists of the constitutive androstane receptor (CAR) signaling pathway (AID 1224839). Further: nearly all actives have a fitted effect of over 15% in size. Further: potency means the concentration at half of the fitted maximal effect.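 On activation: HepG2 cells stably carrying human CAR and a CYP2B6 luciferase reporter; series mostly up to about 92 µM.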 The method in brief: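 Readout: firefly luciferase luminescence via ONE-Glo. System: HepG2 double-stable for hCAR and CYP2B6-2.2kb. Conditions: 15-point compound titration, PK11195 at 0.75 uM final, 24 h incubation.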
(qHTS replaces the single test concentration by a dilution series.)

Assay [2] in a line: qHTS assay to identify small molecule antagonists of the estrogen related receptor signaling pathway with the pleiotropic PPARgamma coactivator (PGC) from Tox21 10K library - cell viability counter screen (AID 1224840; active means well fitted cell-killing curve with a large enough effect in the repeat runs, not every such curve was filed as active; further: nearly all actives have a fitted effect of over 40% in size). In outline:
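Seeded PGC/ERR cells (2,000/well, 6 h, 37 C/5% CO2) get compound by pin tool; 17.5 h incubation at 37 C; CellTiter-Fluor added, 30 min, fluorescence measured.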

The nature of assay [3]: qHTS assay to identify small molecule antagonists of the estrogen related receptor signaling pathway with the pleiotropic PPARgamma coactivator (PGC) from Tox21 10K library (AID 1224841; call rule not given here; further: series mostly up to about 92 µM; actives are mostly falling curves and most rising ones were filed inactive; nearly all actives have a fitted effect of over 50% in size). In outline:
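Test chemicals dissolved in DMSO were applied to pre-incubated (6 h) PGC/ERR cells at 2,000 cells/well for an 18 h, 37 C treatment; reporter luminescence was then read using One-Glo.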

Assay [4] addresses Thyrotropin receptor (Homo sapiens) (UniProt P16473). Briefly: qHTS assay to identify small molecule agonists of the thyroid stimulating hormone receptor (TSHR) signaling pathway (AID 1224843; calls by dose curve; further: nearly all actives have a fitted effect of over 45% in size). The method in brief:
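Using 15 concentrations per compound in triplicate, cAMP production was monitored in TSHR-HEK293 cells after 30 min compound incubation at RT; HTRF reagents followed, with fluorescence intensity recorded after 1 h.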

Assay [5] in a line: qHTS assay to identify small molecule agonists of the hypoxia (HIF-1) signaling pathway - cell viability counter screen (AID 1224844; calls by dose curve; further: nearly all actives have a fitted effect of over 50% in size). In outline:
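HRE-bla ME-180; 0.5% dFBS; cpd 17 h, 37C, 5% CO2; CellTiter-Glo lum., 30 min RT, post-FRET read, same wells.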

A short description of assay [6]: qHTS assay to identify small molecule agonists of H2AX (AID 1224845; active means well fitted activation curve with a large enough effect in the signal ratio in the repeat runs, not every such curve was filed as active; the % refers to the signal ratio). The method in brief: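 Wild-type CHO-K1 cells plated overnight, then exposed 3 hr at 37C to compounds at 15 concentrations (0.76% DMSO). Lysed, then HTRF anti-pH2AX(S139)-cryptate/anti-H2AX-d2 detection after 24 hr at room temperature; emissions 665 and 620 nm.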
A short description of assay [7]: qHTS assay to identify small molecule agonists of the hypoxia (HIF-1) signaling pathway (AID 1224846; active means well fitted activation curve with a large enough effect in the signal ratio in the repeat runs, not every such curve was filed as active; the % refers to the signal ratio). In outline:
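Reporter induction in HRE-bla ME-180 cells is taken as agonism: cells sit 5 hrs after plating, receive compounds or DMSO only, incubate 17 hrs at 37C under 5% CO2, and are loaded with CCF4-AM for beta-lactamase FRET measurement.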

A short description of assay [8]: qHTS assay to identify small molecule agonists of H2AX - cell viability counter screen (AID 1224847; calls by dose curve; further: top concentration of the series differs between compounds; nearly all actives have a fitted effect of over 30% in size). In outline:
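For this counter screen, overnight-attached CHO-K1 cells received test compounds (15 concentrations, 0.76% DMSO final); 3 hr later at 37C, CellTiter-Glo reagent was added and luminescence recorded after 30 min at room temperature.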

A short description of assay [9]: qHTS assay to identify small molecule antagonists of the estrogen related receptor (ERR) signaling pathway from Tox21 library (AID 1224848). Further: nearly all actives have a fitted effect of over 50% in size. The method in brief:
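Tox21 10K compounds in DMSO tested for ERR pathway antagonism in NTP's ERR cell line; 18 h, 37 C exposure; ONE-Glo luminescence.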

A short description of assay [10]: qHTS RealTime-Glo MT Cell Viability Assay in HepG2 cells - 24 hour (AID 1224867). Further: nearly all actives have a fitted effect of over 50% in size. The method in brief:
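HepG2 suspension premixed with RealTime-Glo reagents is plated at 600 cells per well and left 5 h at 37 C/5% CO2. Compounds in DMSO then go in, and bioluminescence reflecting viable cell number is recorded over 40 h.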

A short description of assay [11]: qHTS RealTime-Glo MT Cell Viability Assay in HEK293 cells - 32 hour (AID 1224868). The method in brief: (§1)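 Reads taken at 0, 8, 16, 24, 32 and 40 h from the same wells. HEK293 cells (600/well) carried RealTime-Glo reagents from seeding, with compound added after a 5 h settle at 37 C.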
The nature of assay [12]: A CellTox Green Cytotoxicity Assay to monitor cytotoxicity in HEK293 cells - 0 hour (AID 1224869). Further: nearly all actives have a fitted effect of over 50% in size. In outline:
(§2)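 Tox21 screen in HEK293: membrane-impermeant cyanine dye fluoresces on binding dead-cell DNA; compound pinned 5 h post-seeding, plates held at 37 C, signal read repeatedly through 40 h.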

The nature of assay [13]: A CellTox Green Cytotoxicity Assay to monitor cytotoxicity in HEK293 cells - 40 hour (AID 1224871). Further: nearly all actives have a fitted effect of over 45% in size. The method in brief:
as §2

Assay [14] in a line: qHTS RealTime-Glo MT Cell Viability Assay in HEK293 cells - 16 hour (AID 1224872). The method in brief:
as §1

Assay [15] is described as follows: qHTS RealTime-Glo MT Cell Viability Assay in HepG2 cells - 8 hour (AID 1224873). Further: nearly all actives have a fitted effect of over 55% in size. The method in brief:
(§3)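 HepG2 cells mixed with RealTime-Glo MT reagents (NanoLuc plus cell-permeant prosubstrate) were seeded at 600 cells/well, incubated 5 h at 37 C/5% CO2, then pinned with compounds in DMSO; nonlytic luminescence tracked viability during 40 h treatment.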

Assay [16] is described as follows: qHTS RealTime-Glo MT Cell Viability Assay in HEK293 cells - 40 hour (AID 1224874). Further: nearly all actives have a fitted effect of over 50% in size. To be noted: RealTime-Glo luminescence; max response: hits give low values. In outline: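 HEK293 + NanoLuc + prosubstrate, 600 cells/well; 5 h, 37 C/5% CO2; compound 23 nL in DMSO by pintool; 37 C; luminescence read at 0, 8, 16, 24, 32 and 40 h time points.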
Assay [17] is described as follows: A CellTox Green Cytotoxicity Assay to monitor cytotoxicity in HEK293 cells - 24 hour (AID 1224875). Further: series mostly up to about 77 µM; nearly all actives have a fitted effect of over 45% in size. In outline:
as §2

Assay [18] can be described thus: qHTS assay to identify small molecule agonists of the estrogen related receptor signaling pathway with the pleiotropic PPARgamma coactivator (PGC) from Tox21 10K library (AID 1224842). Further: nearly all actives have a fitted effect of over 15% in size. The method in brief: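 PGC/ERR reporter cells (NTP line) were seeded 2,000 per well, rested 6 h at 37 C/5% CO2, then pin-dosed with compounds in DMSO for 18 h at 37 C; luciferase read by One-Glo luminescence after 30 min at room temperature.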

Assay [19] is described as follows: qHTS assay to identify small molecule agonists of the estrogen related receptor (ERR) signaling pathway from Tox21 library (AID 1224849; calls by dose curve; further: nearly all actives have a fitted effect of over 15% in size). In outline: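 Tox21 compounds tested for ERR agonism in an NTP reporter cell line: 18 h treatment at 37 C, then ONE-Glo luminescence.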
Assay [20] can be described thus: qHTS RealTime-Glo MT Cell Viability Assay in HepG2 cells - 40 hour (AID 1224870). Further: nearly all actives have a fitted effect of over 50% in size. In outline: as §3
On the % scale 0 is the no-effect control and ±100 the full control effect.

Thyrotropin receptor (Homo sapiens), sequence (P16473 whole entry, looked up): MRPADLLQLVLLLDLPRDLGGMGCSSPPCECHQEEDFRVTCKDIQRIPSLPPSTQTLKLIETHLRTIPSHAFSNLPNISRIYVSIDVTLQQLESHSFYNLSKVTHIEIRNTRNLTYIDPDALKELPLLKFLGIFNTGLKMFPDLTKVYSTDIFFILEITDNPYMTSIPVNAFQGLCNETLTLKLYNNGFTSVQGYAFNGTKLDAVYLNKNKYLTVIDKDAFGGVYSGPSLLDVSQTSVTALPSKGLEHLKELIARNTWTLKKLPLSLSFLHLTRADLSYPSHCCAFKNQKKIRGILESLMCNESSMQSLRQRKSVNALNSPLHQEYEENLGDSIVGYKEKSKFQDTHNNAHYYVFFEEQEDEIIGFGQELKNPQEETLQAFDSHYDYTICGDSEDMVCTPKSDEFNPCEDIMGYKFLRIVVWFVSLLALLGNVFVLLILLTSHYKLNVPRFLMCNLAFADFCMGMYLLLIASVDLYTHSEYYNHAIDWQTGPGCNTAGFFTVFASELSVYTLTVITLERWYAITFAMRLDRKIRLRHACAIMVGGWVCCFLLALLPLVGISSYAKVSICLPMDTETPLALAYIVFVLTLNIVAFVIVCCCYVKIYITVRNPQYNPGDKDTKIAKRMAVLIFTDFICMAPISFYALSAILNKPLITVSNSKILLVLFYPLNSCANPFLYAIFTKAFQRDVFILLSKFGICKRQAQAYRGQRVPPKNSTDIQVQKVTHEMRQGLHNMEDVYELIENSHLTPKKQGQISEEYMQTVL
Nuclear receptor subfamily 1 group I member 3 (Homo sapiens), sequence (Q14994 whole entry, looked up): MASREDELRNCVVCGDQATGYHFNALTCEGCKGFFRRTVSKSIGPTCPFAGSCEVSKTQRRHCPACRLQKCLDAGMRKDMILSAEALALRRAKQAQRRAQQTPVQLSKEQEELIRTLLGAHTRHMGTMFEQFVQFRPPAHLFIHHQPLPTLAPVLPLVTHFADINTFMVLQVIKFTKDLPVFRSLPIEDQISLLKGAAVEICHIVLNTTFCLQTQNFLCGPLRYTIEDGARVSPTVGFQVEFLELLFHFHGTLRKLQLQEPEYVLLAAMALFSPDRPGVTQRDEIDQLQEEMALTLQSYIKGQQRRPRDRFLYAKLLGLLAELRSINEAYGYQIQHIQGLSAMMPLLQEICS

With `CCCCC(CC)CNC(=O)CC(C)OC(=O)CCC(=O)O` (stereo not given), the Potency entry in assay [1], in assay [3], in assay [8], in assay [9], in assay [11] and in assay [12] was “inactive” in each case. In addition, the Potency result in [13], in [14] and in assay [17] was “inactive” throughout. The call in [2], in assay [4], in assay [5], in assay [6], in assay [7] and in assay [10] was inactive. Besides, in [15], the call was inactive. For the same compound, the max response in [16] is 3.69%.
Regarding `CC(C)(c1ccc(Oc2ccc3c(c2)C(=O)OC3=O)cc1)c1ccc(Oc2ccc3c(c2)C(=O)OC3=O)cc1`, the Potency entry in assay [1], in [3], in [8], in assay [9], in [11] and in assay [12] was “inactive” in each case. Besides, the Potency entry in [13], in assay [14] and in assay [17] was “inactive” each time. Besides, the compound was called inactive in [2], in assay [18], in assay [4], in assay [5], in assay [6] and in [7]. In addition, the call in [19], in [10] and in [20] was inactive. The max response in assay [16] was 19.4%.
Take `CCNC(=O)/C=C/c1cccc(Br)c1`: the Potency in assay [1] is 26.6 µM (active). Besides, the outcome in assay [2], in assay [4], in assay [5], in assay [6], in assay [7] and in assay [10] was inactive. The outcome in assay [20] and in assay [15] was inactive. Besides, the Potency entry in [8], in [11], in [12], in [13], in assay [14] and in assay [17] was “inactive” each time. Further, the max response in assay [16] was 1.9%.
Regarding `CCN(Cc1cccc(S(=O)(=O)O)c1)c1ccccc1`, the Potency entry in assay [1], in assay [8], in assay [11], in assay [12], in [13] and in assay [14] was “inactive” in each case. The compound was called inactive in assay [2], in assay [4], in [5], in assay [6], in assay [10] and in assay [20]. Moreover, the compound was called inactive in assay [15]. The max response in assay [16] was 0.413%.
As for `COc1cc2c(Nc3ccc(Br)cc3F)ncnc2cc1OCC1CCN(C)CC1`, the Potency entry in [1], in [8], in assay [11], in assay [12], in assay [13] and in assay [14] was “inactive” throughout. In addition, in [17], the Potency entry was “inactive”. The outcome in assay [2], in [5], in assay [6], in assay [7], in [10] and in assay [20] was inactive. In assay [16], the max response was 6.99%.
Regarding `O=CO`, the activation is -3.71% [at 8.39 µM] in assay [1], -0.64% [at 8.39 µM] in assay [18] and -0.756% [at 7.01 µM] in assay [7]. Further, the viability change, negative = cytotoxic in assay [2] is -0.178% [at 8.39 µM]; in assay [15] it was -8.93% [at 6.97 µM]. Also, the activity, negative = inhibition in [3] was 4.47% [at 8.39 µM]; in [9], -2.33% [at 8.39 µM]. Besides, the activity change, negative = cytotoxicity in [5] is -0.151% [at 6.97 µM]; in assay [8] it was 0.103% [at 14 µM]; in [10] it was 0.773% [at 6.97 µM]; in assay [14], 2.46% [at 6.97 µM]. The activation (H2AX phosphorylation) in [6] was 0.0105% [at 14 µM]. Further, the activity change, positive = activation in assay [19] is -1.2% [at 8.39 µM]. For the same compound, in assay [11], the activity change, negative = cytotoxic is 1.16% [at 6.97 µM]. Moreover, in assay [12], the cytotoxicity is -3.71% [at 6.97 µM]. The max response in assay [16] is -0.6%.
On to `O=S(=O)(O)SSS(=O)(=O)O`, for which the Potency entry in assay [1], in [8], in assay [11], in assay [13], in assay [14] and in assay [17] was “inactive” in each case. Further, the outcome in [2], in assay [4], in [5], in assay [6], in assay [7] and in assay [10] was inactive. The outcome in assay [20] and in assay [15] was inactive. The max response in assay [16] is 4.41%.
With `COc1cc([N+](=O)[O-])ccc1N`, the Potency result in [1], in assay [8], in [11], in assay [12], in assay [13] and in [14] was “inactive” each time. The Potency result in assay [17] was “inactive”. In addition, the result in assay [4], in [5], in [6], in assay [7], in [10] and in assay [20] was inactive. Besides, the max response in assay [16] was -15.5%.
